Measurements from PubChem BioAssay (EPA / NIEHS).
Calls of active or inactive are those of the source. How the source made its calls: active means hit-call score of the fitted dose curve at least 0.9, where 1 is the maximum; inactive means score below 0.9.

These compounds were tested against Aryl hydrocarbon receptor (Homo sapiens) (UniProt P35869) (assay: ATG_Ahr_CIS: Attagene CIS-FACTORIAL HepG2 Assay for human Aryl Hydrocarbon Receptor (Ahr) (AID 2282930)). Conditions: HepG2 AhR cis-factorial reporter transcription; actives raise or lower the signal.
Chain of Aryl hydrocarbon receptor (Homo sapiens) (P35869 whole entry, looked up): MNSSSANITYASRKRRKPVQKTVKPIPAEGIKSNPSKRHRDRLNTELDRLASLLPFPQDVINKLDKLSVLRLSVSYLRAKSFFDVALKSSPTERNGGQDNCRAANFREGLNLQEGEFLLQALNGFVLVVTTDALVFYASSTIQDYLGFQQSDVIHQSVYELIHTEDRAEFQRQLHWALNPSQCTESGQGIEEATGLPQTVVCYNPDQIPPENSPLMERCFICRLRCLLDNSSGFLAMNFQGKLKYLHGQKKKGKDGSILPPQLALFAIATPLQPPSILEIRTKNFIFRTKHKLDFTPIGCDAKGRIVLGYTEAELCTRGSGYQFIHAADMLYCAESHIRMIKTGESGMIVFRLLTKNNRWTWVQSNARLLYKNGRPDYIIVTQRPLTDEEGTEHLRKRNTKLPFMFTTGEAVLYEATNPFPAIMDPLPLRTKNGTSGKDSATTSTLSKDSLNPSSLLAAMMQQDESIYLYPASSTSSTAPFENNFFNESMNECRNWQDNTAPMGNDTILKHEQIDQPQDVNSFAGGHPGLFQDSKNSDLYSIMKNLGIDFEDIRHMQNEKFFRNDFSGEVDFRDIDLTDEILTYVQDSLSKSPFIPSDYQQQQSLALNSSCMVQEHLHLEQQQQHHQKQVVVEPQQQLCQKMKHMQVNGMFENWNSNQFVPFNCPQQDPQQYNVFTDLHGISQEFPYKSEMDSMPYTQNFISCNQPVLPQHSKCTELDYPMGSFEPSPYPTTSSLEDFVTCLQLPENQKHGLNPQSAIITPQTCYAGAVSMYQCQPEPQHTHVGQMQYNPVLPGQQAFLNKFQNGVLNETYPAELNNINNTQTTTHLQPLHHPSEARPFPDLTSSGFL
Method: ATG_CIS is a cell-based, multiplexed-readout assay that uses HepG2, a human liver cell line, with measurements taken at 24 hours after chemical dosing in a 24-well plate.ATG_Ahr_CIS is one of 52 assay component(s) measured or calculated from the ATG_CIS assay. It is designed to make measurements of mRNA induction, a form of inducible reporter, as detected with fluorescence intensity signals by Reverse transcription polymerase chain reaction (RT-PCR) and Capillary electrophoresis technology.Data from the assay component ATG_Ahr_CIS was analyzed into 1 assay endpoint. This assay endpoint, ATG_Ahr_CIS, was analyzed with bidirectional fitting relative to DMSO as the negative control and baseline of activity. Using a type of inducible reporter, measures of mRNA for gain or loss-of-signal activity can be used to understand the reporter gene at the transcription factor-level as they relate to the gene AHR. Furthermore, this assay endpoint can be referred to as a primary readout, because this assay has produced multiple assay endpoints where this one serves a reporter gene function. To generalize the intended target to other relatable targets, this assay endpoint is annotated to the dna binding intended target family, where the subfamily is basic helix-loop-helix protein.
Human liver HepG2 cells are transiently transfected with multiple reporter transcription units (MRTUs) in 6-well plates using FuGene 6 reagent (Roche; 3 ml FuGene/1 mg DNA). The MRTU constructs are regulated by a cis-regulating element (promoter). […] A major difference between the CIS and TRANS system is that in CIS activities of endogenous TFs are measured, whereas the TRANS assay evaluates changes in activities of exogenous, chimeric NR-Gal4 proteins. […] At the end of 24 hour incubation, total RNA was isolated using TriZol reagent (Invitrogen). The isolated RNA is then reverse-transcribed using oligo(dT) primer and Mo-MLV reverse transcriptase (Invitrogen) with DNAse I (Ambion) treatment for 30 min. The one-tenth of the produced cDNA was amplified by PCR using Taq DNA polymerase (Invitrogen) and two reporter sequence-specific primers. The PCR products were fluorescently labeled by primer extension with 6-arboxyfluorescein (6-FAM) 5'-labeled reporter sequence-specific primer (2 min at 95 C, 20 s at 68 C and 10 min at 72 C) and these products were digested with 5U of HpaI (New England Biolabs) for 2h at 37 C. […] The raw capillary electrophoresis data was processed using Attagraph software (Attagene).

Question: For CCc1ccc(O)c(C(C)(C)C)c1, which outcome is on record?
Answer: inactive

Question: How did the outcome turn out when O=c1[nH]cnc2c1ncn2[C@H]1CC[C@@H](CO)O1 was run?
Answer: inactive

Question: For FC(F)C(F)(F)COCC1CO1 (stereo not given), which outcome is on record?
Answer: inactive

Question: Cc1nccn1-c1ccc(Sc2cccc(C3(C(N)=O)CCOCC3)c2)cc1 was tested. Which outcome did it give?
Answer: inactive

Question: How did the outcome turn out when OCCC(F)(F)C(F)(F)C(F)(F)C(F)(F)F was run?
Answer: inactive

Question: CCCCCCCCCC was tested. Which outcome did it give?
Answer: inactive

Question: How did the outcome turn out when NNC(=O)c1ccncc1 was run?
Answer: inactive

Question: Which outcome does the source give for C[C@@H](Oc1ccc(CNC(=O)c2cccnc2Oc2ccc3c(c2)OCO3)c(F)c1)C(=O)O here?
Answer: inactive

Question: FC(F)=C(F)C(F)(F)C(F)(F)C(F)(F)C(F)(F)C(F)(F)C(F)(F)F was tested. Which outcome did it give?
Answer: inactive

Question: For CC1(C)C(=O)N(Cl)C(=O)N1Cl, which outcome is on record?
Answer: inactive

Question: CC(C)c1nnc2ccc(-c3ocnc3-c3cc(F)ccc3F)cn12 was tested. Which outcome did it give?
Answer: inactive

Question: Which AC50 does the source give for CC(C)C(=O)Nc1ccc([N+](=O)[O-])c(C(F)(F)F)c1 here?
Answer: 135 µM (active)

Question: For CCCCCCCCCCCCCCCCOS(=O)(=O)O, which outcome is on record?
Answer: inactive

Question: c1ccc(C(O[C@@H]2CCCN(CCc3ccc4c(c3)OCO4)C2)c2ccccc2)cc1 was tested. Which AC50 did it give?
Answer: 18.1 µM (active)

Question: How did the outcome turn out when CCc1cccc(CC)c1N was run?
Answer: inactive

Question: NC(=O)N1c2ccccc2C=Cc2ccccc21 was tested. Which outcome did it give?
Answer: inactive

Question: O=C(O)c1cccc(C[C@@H]2COc3ccc(OCc4nc5cc(F)ccc5s4)cc3[C@@H]2O)c1 was tested. Which outcome did it give?
Answer: inactive

Question: For CCCCCCCC1CCC(=O)O1 (stereo not given), which outcome is on record?
Answer: inactive

Question: CC(C)CC(C)O (stereo not given) was tested. Which outcome did it give?
Answer: inactive

Question: How did the outcome turn out when CCn1nc(C)c2c1C(=O)NCC(c1ccc(O)cc1)=N2 was run?
Answer: inactive

Question: With NCC(F)(F)C(F)(F)C(F)(F)C(F)(F)F as the compound, how does the outcome read?
Answer: inactive

Question: With OC(CCl)CCl as the compound, how does the outcome read?
Answer: inactive

Question: O=C(O)[C@H](O)[C@@H](O)C(=O)O was tested. Which outcome did it give?
Answer: inactive

Question: Which outcome does the source give for O=C(O)c1ccc2c(c1)nc(C(=O)NC1CCN(C3CC3)CC1)n2Cc1cc(-c2ccc(Cl)s2)on1 here?
Answer: inactive

Question: With O=S1(=O)CCCO1 as the compound, how does the outcome read?
Answer: inactive

Question: CCCCN1C(=O)[C@@H]([C@H](O)C2CCCCC2)NC(=O)C12CCN(Cc1ccc(Oc3ccc(C(=O)O)cc3)cc1)CC2 was tested. Which outcome did it give?
Answer: inactive

Question: Which outcome does the source give for FC(F)(F)C(F)(F)C(F)(F)C(F)(F)C(F)(F)C(F)(F)I here?
Answer: inactive

Question: With CCCCCOC(C)=O as the compound, how does the outcome read?
Answer: inactive

Question: Which AC50 does the source give for CCCCCCCCCCCCCCO here?
Answer: 114 µM (active)

Question: How did the outcome turn out when C[Si](C)(C)C(F)(F)C(F)(F)C(F)(F)F was run?
Answer: inactive

Question: With CCCC(CCC)C(=O)O as the compound, how does the outcome read?
Answer: inactive

Question: C=CN1CCCC1=O was tested. Which outcome did it give?
Answer: inactive

Question: With NC(=O)N(O)[C@@H]1COc2cc(OCc3ccccc3)ccc21 as the compound, how does the outcome read?
Answer: inactive

Question: O=C1CN(N=Cc2ccc([N+](=O)[O-])o2)C(=O)N1 was tested. Which outcome did it give?
Answer: inactive

Question: With Nc1ccn([C@@H]2O[C@H](CO)[C@@H](O)[C@@H]2O)c(=O)n1 as the compound, how does the outcome read?
Answer: inactive

Question: Which outcome does the source give for OCc1ccccc1 here?
Answer: inactive

Question: With COc1cc(C(C)C)c2c(c1)S(=O)(=O)N(COc1cc(=O)n3cccc(OCCN4CCCCC4)c3n1)C2=O as the compound, how does the outcome read?
Answer: inactive

Question: CNC(C)=O was tested. Which outcome did it give?
Answer: inactive

Question: Which AC50 does the source give for COS(C)(=O)=O here?
Answer: 22.1 µM (active)

Question: OCC(CO)(CO)CO was tested. Which outcome did it give?
Answer: inactive
